Measurements: the supplement of paper PMC6555819

tested on: PPARg DBDmut IVT, anti-PPARg (DBD mutation: PPARg1 K132A/R137A, NR concentration 270 nM); assay: PBM binding z-score (relative to random genomic background probes); higher = stronger binding; sequences stand for … in GC…GCGATTGACAGCGTAGAATGAAGG
Procedure, shortened: (§1)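 Binding z-scores were set against random background probes. The data came from custom Agilent 4×180K protein-binding microarrays carrying double-stranded probes with 34-nt variable regions, incubated 1 h with ligand-free nuclear receptor dimers. Partner-specific antibodies detected binding, and scanned fluorescence was regression-normalized.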

Sequence | PBM binding z-score
TTACCAGGGTGAAGGTCGTTGATCCCTCTGTAGA | -0.0741
TCATATAGGTAAACTGGTGAAAGTCCGTAAGTTA | 1.35
TCTATTAGTTCATTAGGGCAACCGAAACAGCGGA | 1.13
TCTTGTAGATCAACGGTTAAGAAAGCCGAAGCCT | 0.541
TCTAGTTAGTCAAAGGTCACACACTCGAAATGCG | 3.06
ATCTCTATGTAACCAAGTTCAGTGAATGCCGAAC | 1.12
TGAATGAGGTTATAAGATCACGGAACGTTGCAAA | 1.32
CGTCAAAGTTCGAGGTAACGTAACAGAAAGCAGC | 0.105
CAAACTAGGCCAAAGGTCAAAGTCGAGCCAACCA | 1.59
GCATATAGGTAATAGAAGGTGAAAGTCCGATTGT | 0.104
TCTTGTAGATCAGCAGGTTAAGAAGGCTGGCCAA | -0.862
GCTGCTAGGTCAACTGATCGTCAGCTAAAGCTCG | -0.779
TTACCAAGGGGAAGGTCGTTGATCCCTCTGTAGA | -0.525
CTCGAAAGGTTGGTTGAGGTGAGTATACGGATAA | -0.309
TCTTGTAGATAAATAGAGGTTAAGAAAGTGCGCT | 0.956
GCTCGGAGGATAAGGTCAGAGCTTTGTCCGTAGA | -1.51
TCATATCGGTAAAGGTGAAAGTCGAACGATATGA | 0.266
CGTCCAAGGTCAACGGTCAGTGAAGAGATGACGG | 0.233
GCTATTAGTTGATAGGGCAACCGAATGATTCTCG | -0.757
GATACAGGGTCAAGGCCGGAGTACGCGTATTGAT | 0.122

Sequence | PBM binding z-score
CGAACTAGGTCATTGACACGACAGTGAATAGTAA | 3.06
CCTACTGTGCCAAAGGTCATTGATTCCAATGCTC | 0.496
TCTCGGAGTACACGAAAGGTCAGAGCTCGACATC | 0.21
CCAGACAGGTGAAAGGGAACTCAGTCTGGTACGC | -0.448
ATCTAAAGGTCGTGAGGTGAGTATACAGAAAGGC | 1.74
CCGACTGCGGCAAAGGTTACCATACTCAGTACGA | 0.245
TCTTGTAGCTCAGCAGGTTAAGAAAGCTGGCCAA | -0.876
CCTACTGGGCGAAAGGTCATTGATTCCAATGCTC | -0.595
ATTGAAAGGTCGTGAGGTGAGTATACAGAAAGGC | 1.68
CTAGACAGGTGAGAAGGTAACTCAGCCTCGATTA | -0.714
AGTCAAAGTTCACTAGGTGACGTAAGATTCAGCT | 0.955
TCTTGTAGATCAAGCAGGTTAAGCAAGCCTGAGT | -0.0257
GCTAGCAGGCCATTTGGTTCACTCAATGACGGGC | -0.975
CCTAGCAGGCCAAGCTGGGTCACTCAAGGCTTGA | -1.65
GCAGAGAGGTGAAACGCAGGTAACTCAGGGTGGC | -1.39
TCTTGTAGATTAAGCAGGTTAAGAAAGCCTGAGT | 0.04
CCTGGTAGGTCAATGGTCAGCTAAAGCAGCTCGC | -0.453
GCAGACAGGTGAAACGCACGTAACTCAGGGTGGC | -0.35
TCTAGAAGGCCAGAGGGTCACTCAAGAGGTACGG | 0.186
GGAGACAGGTGAAACGCAGGTAACTCAGGGTGGC | -0.98

tested on: PPARg homodimer (NR concentration 180 nM); assay: as above
Procedure, shortened: as §1

Sequence | PBM binding z-score
TTACCAGGGTGAAGGTCGTTGATCCCTCTGTAGA | 1.08
TCATATAGGTAAACTGGTGAAAGTCCGTAAGTTA | 0.515
TCTATTAGTTCATTAGGGCAACCGAAACAGCGGA | 1.3
TCTTGTAGATCAACGGTTAAGAAAGCCGAAGCCT | 0.0861
TCTAGTTAGTCAAAGGTCACACACTCGAAATGCG | 5.38
ATCTCTATGTAACCAAGTTCAGTGAATGCCGAAC | 0.121
TGAATGAGGTTATAAGATCACGGAACGTTGCAAA | 0.335
CGTCAAAGTTCGAGGTAACGTAACAGAAAGCAGC | 1.18
CAAACTAGGCCAAAGGTCAAAGTCGAGCCAACCA | 2.88
GCATATAGGTAATAGAAGGTGAAAGTCCGATTGT | 0.675
TCTTGTAGATCAGCAGGTTAAGAAGGCTGGCCAA | 0.413
GCTGCTAGGTCAACTGATCGTCAGCTAAAGCTCG | 0.899
TTACCAAGGGGAAGGTCGTTGATCCCTCTGTAGA | -0.13
CTCGAAAGGTTGGTTGAGGTGAGTATACGGATAA | 0.774
TCTTGTAGATAAATAGAGGTTAAGAAAGTGCGCT | 0.0767
GCTCGGAGGATAAGGTCAGAGCTTTGTCCGTAGA | 0.565
TCATATCGGTAAAGGTGAAAGTCGAACGATATGA | 0.769
CGTCCAAGGTCAACGGTCAGTGAAGAGATGACGG | 2.65
GCTATTAGTTGATAGGGCAACCGAATGATTCTCG | 0.294
GATACAGGGTCAAGGCCGGAGTACGCGTATTGAT | 1.8

Sequence | PBM binding z-score
CGAACTAGGTCATTGACACGACAGTGAATAGTAA | 2.25
CCTACTGTGCCAAAGGTCATTGATTCCAATGCTC | 4.4
TCTCGGAGTACACGAAAGGTCAGAGCTCGACATC | 1.29
CCAGACAGGTGAAAGGGAACTCAGTCTGGTACGC | 0.717
ATCTAAAGGTCGTGAGGTGAGTATACAGAAAGGC | 2.21
CCGACTGCGGCAAAGGTTACCATACTCAGTACGA | 0.843
TCTTGTAGCTCAGCAGGTTAAGAAAGCTGGCCAA | -0.753
CCTACTGGGCGAAAGGTCATTGATTCCAATGCTC | 2.89
ATTGAAAGGTCGTGAGGTGAGTATACAGAAAGGC | 2.07
CTAGACAGGTGAGAAGGTAACTCAGCCTCGATTA | 0.258
AGTCAAAGTTCACTAGGTGACGTAAGATTCAGCT | 3.29
TCTTGTAGATCAAGCAGGTTAAGCAAGCCTGAGT | -0.443
GCTAGCAGGCCATTTGGTTCACTCAATGACGGGC | -0.906
CCTAGCAGGCCAAGCTGGGTCACTCAAGGCTTGA | 0.234
GCAGAGAGGTGAAACGCAGGTAACTCAGGGTGGC | -0.0516
TCTTGTAGATTAAGCAGGTTAAGAAAGCCTGAGT | -0.0749
CCTGGTAGGTCAATGGTCAGCTAAAGCAGCTCGC | 2.06
GCAGACAGGTGAAACGCACGTAACTCAGGGTGGC | -0.768
TCTAGAAGGCCAGAGGGTCACTCAAGAGGTACGG | 1.22
GGAGACAGGTGAAACGCAGGTAACTCAGGGTGGC | -0.102
